# From paper PMC3218832
# Tests used:
# Test in all cases: protein binding microarray; high values mean tight binding
# Settings in all cases: dsDNA, one strand shown
# RELARELA (p65 homodimer) = RELARELA (p65 homodimer) (Homo sapiens, UniProt Q04206 1-307)
# p50p50 homodimer = p50p50 homodimer (Homo sapiens, UniProt P19838 7-356)
# p52p52 homodimer = molecular target: T1, p52p52 homodimer (Homo sapiens, UniProt Q00653 4-332)
# T1 sequence: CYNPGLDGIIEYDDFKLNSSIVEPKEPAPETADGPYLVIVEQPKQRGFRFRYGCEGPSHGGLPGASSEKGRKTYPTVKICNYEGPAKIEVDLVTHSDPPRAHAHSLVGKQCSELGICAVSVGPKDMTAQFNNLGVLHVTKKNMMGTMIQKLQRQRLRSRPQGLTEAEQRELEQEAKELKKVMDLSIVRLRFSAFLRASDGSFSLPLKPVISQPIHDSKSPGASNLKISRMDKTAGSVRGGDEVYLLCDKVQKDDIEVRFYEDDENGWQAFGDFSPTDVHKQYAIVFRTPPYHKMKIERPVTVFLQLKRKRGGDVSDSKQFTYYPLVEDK
# [1] = molecular target: RELA (p65) subunit of heterodimer;p50 subunit (Homo sapiens;Homo sapiens, UniProt Q04206;P19838 1-307;7-356)
# [2] = molecular target: RELA (p65) subunit of heterodimer;p52 subunit (Homo sapiens;Homo sapiens, UniProt Q04206;Q00653 1-307;4-332)
# RELB subunit;p50 subunit = RELB subunit;p50 subunit (Homo sapiens;Homo sapiens, UniProt Q01201;P19838 120-401;7-356)
# RELB subunit;p52 subunit = molecular target: T2, RELB subunit;p52 subunit (Homo sapiens;Homo sapiens, UniProt Q01201;Q00653 120-401;4-332)
# T2 sequence 1: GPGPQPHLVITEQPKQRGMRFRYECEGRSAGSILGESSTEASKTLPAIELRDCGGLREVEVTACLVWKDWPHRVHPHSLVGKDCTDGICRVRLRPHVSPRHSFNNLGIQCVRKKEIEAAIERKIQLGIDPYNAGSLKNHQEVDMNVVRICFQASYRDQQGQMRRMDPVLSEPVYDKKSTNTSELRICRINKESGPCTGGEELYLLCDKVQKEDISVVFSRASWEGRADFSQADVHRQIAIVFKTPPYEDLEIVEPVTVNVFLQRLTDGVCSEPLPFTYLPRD
# T2 sequence 2: T1 sequence
# [3] = molecular target: C-Rel subunit;p50 subunit (Homo sapiens;Homo sapiens, UniProt Q04864;P19838 1-285;7-356)
# [4] = molecular target: T3, C-Rel subunit;p52 subunit (Homo sapiens;Homo sapiens, UniProt Q04864;Q00653 1-285;4-332)
# T3 sequence 1: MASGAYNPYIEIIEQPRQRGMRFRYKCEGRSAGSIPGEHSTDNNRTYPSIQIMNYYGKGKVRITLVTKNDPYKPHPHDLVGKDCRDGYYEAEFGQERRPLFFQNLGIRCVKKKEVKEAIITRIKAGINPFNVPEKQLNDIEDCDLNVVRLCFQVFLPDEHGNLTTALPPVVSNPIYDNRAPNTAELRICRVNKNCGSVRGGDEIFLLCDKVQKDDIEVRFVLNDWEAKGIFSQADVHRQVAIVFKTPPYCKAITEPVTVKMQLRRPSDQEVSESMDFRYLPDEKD
# T3 sequence 2: T1 sequence
# RELARELA (p65 homodimer), sequence (Q04206 1-307): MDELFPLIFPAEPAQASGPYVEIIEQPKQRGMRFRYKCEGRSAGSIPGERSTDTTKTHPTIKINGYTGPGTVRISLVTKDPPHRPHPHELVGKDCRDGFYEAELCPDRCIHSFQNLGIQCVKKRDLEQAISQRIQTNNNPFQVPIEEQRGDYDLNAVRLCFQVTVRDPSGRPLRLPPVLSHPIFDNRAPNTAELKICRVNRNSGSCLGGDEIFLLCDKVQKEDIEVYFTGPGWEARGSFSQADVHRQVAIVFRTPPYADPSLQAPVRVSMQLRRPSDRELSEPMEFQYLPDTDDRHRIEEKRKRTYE
# RELA (p65) subunit of heterodimer;p50 subunit, sequence (Q04206 1-307, chain 1 of 2): as the sequence (Q04206 1-307) above
# RELA (p65) subunit of heterodimer;p50 subunit, sequence (P19838 7-356, chain 2 of 2): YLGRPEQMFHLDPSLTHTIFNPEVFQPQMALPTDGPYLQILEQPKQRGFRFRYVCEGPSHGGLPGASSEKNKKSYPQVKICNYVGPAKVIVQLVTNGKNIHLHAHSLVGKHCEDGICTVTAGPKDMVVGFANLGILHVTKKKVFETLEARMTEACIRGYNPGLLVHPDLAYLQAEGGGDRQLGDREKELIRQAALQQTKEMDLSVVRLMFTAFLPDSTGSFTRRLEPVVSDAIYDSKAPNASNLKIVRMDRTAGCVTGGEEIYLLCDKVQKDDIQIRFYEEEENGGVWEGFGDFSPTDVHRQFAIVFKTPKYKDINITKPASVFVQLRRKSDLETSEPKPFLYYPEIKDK
# p50p50 homodimer, sequence (P19838 7-356): as the sequence (P19838 7-356, chain 2 of 2) above
Sequence,binding signal (RELARELA (p65 homodimer)),binding signal (p50p50 homodimer),binding signal (p52p52 homodimer),binding signal [1],binding signal [2],binding signal (RELB subunit;p50 subunit),binding signal (RELB subunit;p52 subunit),binding signal [3],binding signal [4]
GAGATTGCCCC,0.817 z-score,0.318 z-score,0.0909 z-score,0.951 z-score,0.468 z-score,0.435 z-score,0.366 z-score,1.1 z-score,0.621 z-score
AAAAACCTCCC,0.0581 z-score,0.2 z-score,-0.135 z-score,0.166 z-score,-0.13 z-score,0.0831 z-score,0.117 z-score,0.28 z-score,0.0846 z-score
CGAATCATCCC,-0.386 z-score,-0.966 z-score,-0.352 z-score,-0.734 z-score,-0.619 z-score,-0.644 z-score,-0.752 z-score,-0.745 z-score,-0.523 z-score
CGAGATACCCC,-0.193 z-score,0.305 z-score,0.114 z-score,0.439 z-score,0.228 z-score,0.539 z-score,0.921 z-score,0.515 z-score,0.344 z-score
GAAAAATTCCT,1.78 z-score,-0.0646 z-score,-0.212 z-score,0.245 z-score,0.117 z-score,-0.659 z-score,-0.236 z-score,0.538 z-score,0.319 z-score
CGATAATTCCC,2.04 z-score,0.948 z-score,0.738 z-score,1.43 z-score,0.974 z-score,0.871 z-score,0.87 z-score,1.51 z-score,1.12 z-score
GGGAACGCCCT,0.932 z-score,-0.126 z-score,0.394 z-score,0.492 z-score,0.418 z-score,-0.197 z-score,0.214 z-score,0.154 z-score,0.403 z-score
GAGTTCTCCCC,0.519 z-score,1.01 z-score,0.732 z-score,1.01 z-score,1.01 z-score,1.23 z-score,1.07 z-score,1.15 z-score,0.673 z-score
GGAAGCTTCCT,0.818 z-score,-1.04 z-score,-0.619 z-score,-0.33 z-score,-0.759 z-score,-1.01 z-score,-0.836 z-score,-0.977 z-score,-0.614 z-score
AGAGTAGCCCT,-0.721 z-score,-1.16 z-score,-0.729 z-score,-0.963 z-score,-0.869 z-score,-0.78 z-score,-0.814 z-score,-1.22 z-score,-0.688 z-score
GAGTGCGTCCT,-0.395 z-score,-1.33 z-score,-0.581 z-score,-0.981 z-score,-0.769 z-score,-0.991 z-score,-0.844 z-score,-1.14 z-score,-0.662 z-score
GAGAAAACCCT,0.625 z-score,0.495 z-score,0.559 z-score,0.373 z-score,0.499 z-score,0.0283 z-score,0.361 z-score,0.245 z-score,0.234 z-score
GGGTACCTCCC,-0.276 z-score,0.39 z-score,1.06 z-score,0.436 z-score,0.843 z-score,0.429 z-score,0.437 z-score,0.243 z-score,0.556 z-score
GGATGTCCCCC,0.799 z-score,1.11 z-score,1.17 z-score,1.69 z-score,1.37 z-score,1.27 z-score,1.47 z-score,1.1 z-score,1.45 z-score
GGAAAGATCCT,-0.0836 z-score,-1.25 z-score,-0.674 z-score,-0.749 z-score,-0.654 z-score,-0.932 z-score,-0.789 z-score,-0.978 z-score,-0.449 z-score
AAATAGATCCC,-0.751 z-score,-0.68 z-score,-0.334 z-score,-0.662 z-score,-0.554 z-score,-0.403 z-score,-0.661 z-score,-0.87 z-score,-0.679 z-score
AAGGATACCCC,0.0433 z-score,0.446 z-score,0.189 z-score,0.436 z-score,0.502 z-score,0.457 z-score,0.95 z-score,0.507 z-score,0.247 z-score
CGGAGGTTCCC,1.2 z-score,-0.355 z-score,-0.258 z-score,0.387 z-score,-0.0508 z-score,-0.291 z-score,-0.115 z-score,0.126 z-score,-0.0163 z-score
AAGAAGGTCCT,-0.0161 z-score,-1.4 z-score,-0.396 z-score,-1.13 z-score,-0.801 z-score,-0.786 z-score,-0.511 z-score,-1.3 z-score,-0.718 z-score
AGATTCTTCCT,-0.0679 z-score,-0.78 z-score,-0.546 z-score,-0.559 z-score,-0.896 z-score,-0.929 z-score,-0.93 z-score,-0.642 z-score,-0.588 z-score
GGATACTTCCT,0.213 z-score,-1.36 z-score,-0.625 z-score,-0.647 z-score,-0.831 z-score,-1.14 z-score,-0.942 z-score,-1.04 z-score,-0.591 z-score
AAAGGTCCCCT,-0.0302 z-score,1.09 z-score,0.848 z-score,0.65 z-score,0.742 z-score,1.05 z-score,0.989 z-score,0.669 z-score,0.512 z-score
GGAGTTTTCCT,1.88 z-score,-0.38 z-score,-0.329 z-score,0.312 z-score,-0.0971 z-score,-0.676 z-score,-0.581 z-score,0.446 z-score,0.304 z-score
CGAGTTCTCCC,0.00528 z-score,0.1 z-score,-0.0592 z-score,0.0957 z-score,-0.132 z-score,0.367 z-score,0.182 z-score,-0.0444 z-score,-0.16 z-score
CAGAAGTCCCT,0.471 z-score,1.51 z-score,1.62 z-score,1.88 z-score,1.35 z-score,2.02 z-score,1.86 z-score,1.39 z-score,0.987 z-score
AAAGGCACCCT,-1.13 z-score,-0.88 z-score,-0.454 z-score,-0.697 z-score,-0.787 z-score,-0.685 z-score,-0.711 z-score,-1.07 z-score,-0.741 z-score
GGAAATTTCCT,3.45 z-score,0.318 z-score,0.15 z-score,1.83 z-score,1.22 z-score,0.0518 z-score,0.485 z-score,0.9 z-score,1.42 z-score
CAAAATATCCC,0.764 z-score,0.4 z-score,0.253 z-score,0.376 z-score,0.346 z-score,0.128 z-score,0.342 z-score,0.0335 z-score,0.411 z-score
GAGGAATCCCT,0.176 z-score,0.599 z-score,0.671 z-score,0.612 z-score,0.532 z-score,0.403 z-score,0.517 z-score,0.573 z-score,0.416 z-score
